Source: PubChem BioAssay (National Center for Advancing Translational Sciences (NCATS))
Hits are enriched below; roughly 10% of the tested compounds scored in any of these assays.
JMJD2A Tudor: JMJD2A Tudor domain (human) inhibition. 4.4% of 390,000 active. Potency, µM (series often up to 114 µM), inactives show at the top dose activity change, negative = inhibition, actives largely listed as inhibitors. AlphaScreen JMJD2A-Tudor / H3K4me3 peptide binding. O75164; also: potency is read from the fitted curve at half-maximal effect; % is scaled to controls: 0 for no effect and ±100 for the full control effect; nearly all actives have a fitted effect of over 50% in size
HP1b binding inh: HP1-beta chromodomain-methylated histone interaction inhibition; P83916; AlphaScreen HP1-beta / biotin-H3K9me3 peptide binding; Potency, µM (series often up to 114 µM), inactives show top-dose activity change, negative = inhibition, hits mostly inhibitors; 0.56% of 390,000 active; also: potency is read from the fitted curve at half-maximal effect; nearly all actives have a fitted effect of over 70% in size
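AlphaScreen: HP1-beta (50 nM) preformed 30 min with biotin-H3(1-18)K9me3 peptide (50 nM) in PBS pH 7.4, 0.01% Tween-20. Compound added for 30 min at RT, then streptavidin donor/nickel chelate acceptor beads (10 ug/mL) for 30 min.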
Six1-Eya2 blk: Six1/Eya2 interaction inhibition | Q15475+O00167 | AlphaScreen GST-Six1/His-Eya2 binding, biochemical; hits give low values | activity change, % (no concentration beside the values) | 0.56% of 360,000 active; in the data active = activity change below about -65%; inconclusive = mostly about -30% to -63%; also: % is scaled to controls: 0 for no effect and ±100 for the full control effect
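Compounds are tested against tagged Six1 and Eya2 proteins bridged by glutathione donor and nickel acceptor beads; after a one-hour incubation at 37 °C without light, AlphaScreen emission is recorded.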
CtBP-E1A inh: inhibitors of CtBP/E1A interaction; AlphaScreen GST-E1A/His-CtBP binding, 1536-well; hits give low values; activity change, % (no concentration beside the values); 0.49% of 340,000 active; AID 651724; in the data active = activity change below about -65%; inconclusive = mostly about -30% to -63%; also: % is scaled to controls: 0 for no effect and ±100 for the full control effect
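GST-E1A and His-tagged CtBP (125 nM each as 5X stock) were preincubated with pin-transferred compound for 2 h at 37 °C in the dark, then glutathione donor and nickel acceptor beads were added for 1 h before AlphaScreen reading.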
BAZ2B block: blocks human BAZ2B; AlphaScreen BAZ2B-H3K14Ac peptide displacement; 4.4% of 360,000 active; Potency, µM (titrated, usually from 114 µM), for inactives: top-dose activity change, negative = inhibition, hits mostly inhibitors; also: potency is read from the fitted curve at half-maximal effect; % is scaled to controls: 0 for no effect and ±100 for the full control effect; nearly all actives have a fitted effect of over 60% in size
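BAZ2B 50 nM plus b-H3(5-23)K14Ac 50 nM, PBS pH 7.4/0.01% Tween-20, 30 min RT; compound added (max 110 uM), 30 min RT; streptavidin donor/Ni-chelate acceptor beads 10 ug/mL final, 20 min dark; AlphaScreen read.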
G9a block: inhibitors of human histone lysine methyltransferase G9a; Q96KQ7; 8.8% of 350,000 active; Potency, µM (highest dose often 102 µM), for inactives: at the highest dose activity, negative = inhibition, most hits filed as inhibitors; AID 504332; G9a H3K9 monomethylation, AlphaScreen, 2 h; also: potency is read from the fitted curve at half-maximal effect; % is scaled to controls: 0 for no effect and ±100 for the full control effect; nearly all actives have a fitted effect of over 75% in size
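AlphaScreen read-out: biotin-H3K9 peptide (500 nM) methylation by 20 nM enzyme with 20 uM SAM, 2 h at room temperature after 15 min compound preincubation; anti-monomethyl H3K9 antibody plus donor/acceptor beads, 10 min dark.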
The depositor's hits bear a star; [ ] = dose if it differs, or a comment. Unless noted, calls follow the shape of the dose curve; as a rule, active = well fitted inhibition curve with a large enough effect; inconclusive = small, poorly fitted or top-dose-only effect; inactive = no such curve, though single readings can be large or run the other way.

`O=C(NCc1n[nH]c(=S)n1-c1ccc(Cl)c(Cl)c1)c1ccc(S(=O)(=O)N2CCCCC2)cc1` gave JMJD2A Tudor -29%, HP1b binding inh 14%, Six1-Eya2 blk -12, CtBP-E1A inh -6, BAZ2B block -27% and G9a block 8.9µM*.
CCCOC(c1ccccc1)(c1ccccc1)C(Oc1nc(C)cc(C)n1)C(=O)O (stereo not given) was read as JMJD2A Tudor -4%, HP1b binding inh 31%, Six1-Eya2 blk 2, CtBP-E1A inh 4, BAZ2B block -16% and G9a block 71µM*.
Screening Cc1ccc(NC(=O)CCCc2nnc3n(C)c(=O)c4sccc4n23)cc1F returned JMJD2A Tudor -1%, HP1b binding inh 24%, BAZ2B block -8% and G9a block 3%[59 µM].
For C=Cc1ccc2c(c1)N(C)C(=C)S2 the results were JMJD2A Tudor inconclusive, HP1b binding inh -6%, Six1-Eya2 blk 4, CtBP-E1A inh 1, BAZ2B block -26% and G9a block 8.9µM*.
CC(=O)Nc1ccc2c(O)cc(S(=O)(=O)O)cc2c1 was read as JMJD2A Tudor inconclusive, HP1b binding inh inconclusive, Six1-Eya2 blk -19 and CtBP-E1A inh 0.
`CCc1nc(Nc2ccccc2O)c2oc3ccccc3c2n1` gave JMJD2A Tudor inconclusive, HP1b binding inh 18%, Six1-Eya2 blk -5, CtBP-E1A inh -5, BAZ2B block 79µM* and G9a block inconclusive.
CCNc1nc(NCC)n2c(SCC(=O)Nc3ccc(C)c(C)c3)nnc2n1 was read as JMJD2A Tudor -9%, HP1b binding inh 3%, Six1-Eya2 blk -4, CtBP-E1A inh -4, BAZ2B block 50µM* and G9a block 3.5µM*.
For COc1ccc(CN(C)C(=O)CNC(=O)c2sc3ccccc3c2Cl)c(OC)c1OC the results were JMJD2A Tudor 89µM*, HP1b binding inh -17%, Six1-Eya2 blk 0 and CtBP-E1A inh -4.
Screening Cc1csc(CN(C)C(=O)CC2C(=O)NCCN2Cc2ccccc2C)n1 (stereo not given) returned Six1-Eya2 blk 12 and CtBP-E1A inh 4.
O=C1C(=O)c2c(C(=O)c3ccccc3)coc2-c2ccccc21 was read as JMJD2A Tudor -29%, HP1b binding inh -18%, Six1-Eya2 blk -20, CtBP-E1A inh -10, BAZ2B block inconclusive and G9a block 45µM*.
O=C(CCl)Nc1cc(SCC(O)CO)cc([N+](=O)[O-])c1 (stereo not given) was read as JMJD2A Tudor -24%, HP1b binding inh 46%, Six1-Eya2 blk 2, CtBP-E1A inh 2, BAZ2B block -36% and G9a block 50µM*.
Screening Cc1cc(C)cc(NC(=O)C(=O)NCC(c2ccc3c(c2)OCO3)N2CCOCC2)c1 (stereo not given) returned JMJD2A Tudor -7%, HP1b binding inh 17%[57 µM], BAZ2B block 0% and G9a block -21%[59 µM].
COCCCN1C(=O)c2[nH]nc(-c3cc(C)cc(C)c3O)c2C1c1ccc(O)c(OC)c1 (stereo not given) was read as JMJD2A Tudor -35%, HP1b binding inh -4%, Six1-Eya2 blk -2, CtBP-E1A inh -3, BAZ2B block -10% and G9a block 45µM*.
For Oc1ccc(CCc2n[nH]c(=S)n2-c2ccc(F)cc2)cc1 the results were JMJD2A Tudor 25µM*, HP1b binding inh 17%, Six1-Eya2 blk 0, CtBP-E1A inh -2, BAZ2B block -15% and G9a block 6.3µM*.
For CCc1ccc(C2CC(=O)c3c([nH]c(C(=O)OC4CCC(C)CC4)c3C)C2)cc1 (stereo not given) the results were JMJD2A Tudor 0%, HP1b binding inh 35%, BAZ2B block 1% and G9a block 3%[59 µM].
For O=C(O)c1ccc(NS(=O)(=O)c2ccc3c(c2)C(=O)c2ccccc2C3=O)cc1 the results were JMJD2A Tudor -20%, HP1b binding inh 24%, Six1-Eya2 blk -72*, CtBP-E1A inh inconclusive, BAZ2B block -35% and G9a block 45µM*.
Screening Cc1cc(C)nc(SCC(=O)NNS(=O)(=O)c2ccc(C#N)cc2)n1 returned JMJD2A Tudor 45µM*, HP1b binding inh inconclusive, Six1-Eya2 blk 1, CtBP-E1A inh 9, BAZ2B block 56µM* and G9a block 7.9µM*.
CC(C)c1ccc(NC(=O)COC(=O)c2c[nH]c(=O)[nH]c2=O)cc1 was read as JMJD2A Tudor inconclusive, HP1b binding inh 16%, Six1-Eya2 blk 10, CtBP-E1A inh 0, BAZ2B block 6% and G9a block 16µM*.
`COc1cc(Br)cc(CN2CCN(c3ncccn3)CC2)c1O` gave JMJD2A Tudor -25%, HP1b binding inh 29%, Six1-Eya2 blk 2, CtBP-E1A inh -1, BAZ2B block -8% and G9a block inconclusive.
Screening Cc1cccc(N2CCN(C(=O)c3ccc4c(c3)NC(=O)C(CSCc3ccc(F)cc3)N4)CC2C)c1 (stereo not given) returned BAZ2B block -28%[57.1 µM] and G9a block 14µM*.
`C/C(=N\O)C(=O)C(CN1CCCCC1)CN1CCCCC1` gave JMJD2A Tudor -30%, HP1b binding inh inconclusive, Six1-Eya2 blk -5, CtBP-E1A inh -22, BAZ2B block 8% and G9a block 0.89µM*.
Screening COCCN1Cc2cccc(C(=O)Nc3ccc(C)c(F)c3)c2C1=O returned JMJD2A Tudor -8%, HP1b binding inh 46% and G9a block -3%[59 µM].
For N#Cc1ccc(C(=O)NCC2CCCCC2)cc1 the results were JMJD2A Tudor 12%, HP1b binding inh 21%, Six1-Eya2 blk 0, CtBP-E1A inh 2, BAZ2B block 1% and G9a block 50µM*.
Screening CC(=O)N1c2ccccc2Sc2ccc3ccccc3c21 returned Six1-Eya2 blk -6 and CtBP-E1A inh 5.
Screening Cc1ccc2c(c1)c(=O)c1ccccc1n2CCCC(=O)Nc1ccc(F)cc1F returned JMJD2A Tudor 21%, HP1b binding inh 25%, BAZ2B block -3% and G9a block -7%[59 µM].
Screening Cc1cc([N+](=O)[O-])ccc1NC(c1nnc(-c2ccccc2)o1)c1ccccc1F (stereo not given) returned JMJD2A Tudor -24%, HP1b binding inh 25%, BAZ2B block -28% and G9a block -9%[59 µM].
CCOC(=O)c1c(C)oc2c1c(C=NC1CCS(=O)(=O)C1)c(O)c1ccccc12 (stereo not given) was read as JMJD2A Tudor -15%, HP1b binding inh 17%, Six1-Eya2 blk -8, CtBP-E1A inh 6, BAZ2B block -1% and G9a block -137%.
